The source of these data is ChEMBL document CHEMBL3988442, “University of Dundee, Small-Polar-MMV Screening Library” (2021).

Hit rate of the full screen: of about 48,000 compounds, about 13,000 (27%) showed an effect of 50% or more. The list shows a part of the results.

In this assay the test system is Wolbachia pipientis. In words: Anti-Wolbachia Cell-Based Screen. In kind it is functional. Set-up: scale not given: in the data most compounds retested in dose-response had high values. The following applies: 5 µM.
Take `COc1ccc(Cl)cc1CS(=O)(=O)CC(=O)NC(C)CCC(C)C` (configuration not stated): the “Percent Effect” value stood at 2.702%. As for `Cc1ccc(CN2CC[C@H]3[C@H]2CC(=O)N3c2ccsc2)o1.O=C(O)C(F)(F)F`, the figure is 12.94%; as for `O=C(NCCC1CCCO1)c1ccccc1N1CCOCC1` (configuration not stated), -10.37%. As for `Cc1ccc(C)c(OC2CCN(C(=O)NCC(=O)N3CCCC3)CC2)c1`, the figure is 99.13%; as for `O=C(CC1CC1)N1CCC2(CC1)CN(Cc1cccnc1)C(=O)CO2.O=C(O)C(F)(F)F`, 85.91%; as for `CNC(=O)c1cccc(CNC(C)c2cc(Cl)ccc2OC)c1` (configuration not stated), 8.961%. As for `CC(O)CN1CCC(CNCc2cn(-c3ccccc3)nn2)CC1` (configuration not stated), the figure is 3.471%. For `O=C(Cn1ccc(=O)[nH]c1=O)Nc1ccccc1F`, the “Percent Effect” value was found to be -14.53%. As for `CCS(=O)(=O)NCCNCc1ccc(Cl)c2cccnc12`, the figure is 1.555%; as for `O=C(Nc1ccc(Cn2cccn2)cc1)N1CCC(CO)CC1`, 5.025%; as for `C1CCCN(c2nc(C3CC3)ns2)CC1`, 16.93%. As for `FC(F)(F)c1cccnc1N1CCC(OC2CCOCC2)CC1`, the figure is 1.629%; as for `O=C1CC(N(C(=O)c2ccc3c(c2)CCC3)C2CC2)C(=O)N1` (configuration not stated), -12.36%; as for `O=C(O)[C@@H]1CN(Cc2cc3c(cc2Cl)OCO3)C[C@H]1C1CC1`, -1.718%. As for `CCCS(=O)(=O)NC(=O)c1sc(C2CCCC2)nc1C`, the figure is -2.065%; as for `Cc1cnc(C(=O)NCc2ccnc(N(C)C)c2)cn1`, 122.7%.

In the case of `Cc1ccc(C(=O)N2CCN(Cc3ccsc3)CC2)n1C`, the “Percent Effect” value is listed as -3.003%. As for `Cc1ccccc1NS(=O)(=O)c1cc2c(c(C(=O)O)c1)OCCO2`, the figure is -5.791%; as for `COCC1CC2(CCN(c3cccc(C)n3)CC2)CN1c1ncccn1.O=C(O)C(F)(F)F` (configuration not stated), 95.56%; as for `CNC(=O)Cc1ccc(-n2ccnc2-c2ccc(C(=O)O)s2)cc1`, -11.42%. In the case of `CN(C)C(=O)CCC[S+]([O-])Cc1ccc(Cl)c(Cl)c1` (configuration not stated), the “Percent Effect” value is -0.5151%. As for `CCc1ccc(CN2CCC3(CC2)C(=O)N(C)CCN3CC)cc1`, the figure is -23.08%; as for `O=C(c1ncn2c1CNS(=O)(=O)c1ccccc1-2)N1CCOCC1`, -11.97%; as for `Cc1nc(CN2CCCC(CCc3ccccc3C(F)(F)F)C2)no1` (configuration not stated), -1.662%. `Cc1ncsc1-c1nnc(C2CCN(Cc3ccc(Cl)cc3)CC2)o1`: the “Percent Effect” value is reported as 113.6%. As for `Fc1cccc(NCc2ncc[nH]2)c1`, the figure is -11.31%; as for `O=C(O)c1ccnc(-c2ccnc(NCCc3nc4c(s3)CCC4)n2)c1`, -20.67%. As for `CC(=O)N1CCC(C(=O)N(C)[C@@H]2CCC[C@@H](N3CCCC3)[C@@H]2O)CC1`, the figure is -16.02%; as for `CC(=O)c1ccc(NC(=O)N[C@H](C(=O)O)C(C)C)cc1`, 99.56%. As for `COc1ccc(CN2CCC3(CC2)CN(c2ccccn2)CCO3)cc1.O=C(O)C(F)(F)F.O=C(O)C(F)(F)F`, the figure is -0.9926%; as for `Cc1cc(C)c(CNC(=O)N2CCN(c3cnccn3)CC2)c(=O)[nH]1`, -4.919%. Turning to `CC(C)CC(C(=O)N(C)Cc1ncnn1C)N1CCCCC1=O` (configuration not stated), the “Percent Effect” value is given as 7.289%. As for `N#Cc1cc(NC(=O)C2CC=CC2)ccc1N1CCC(O)CC1`, the figure is -4.254%.

Consider `Clc1ccc(-c2cnc(CNC3CCc4ncnn4C3)o2)cc1` (configuration not stated), for which the “Percent Effect” value amounted to -3.633%.

Regarding `CCc1ccc(CN(CCCn2ccnc2)Cc2ccc(C)s2)o1.O=C(O)CC(O)(CC(=O)O)C(=O)O`, the “Percent Effect” value is reported as -10.6%. As for `Cc1nn(C)c(C)c1C(=O)N1CCN(C(=O)CC2CCCCC2)CC1`, the figure is -14.94%. As for `CCN(CC(=O)NC)S(=O)(=O)c1cnc2c(c1)c(C)nn2C`, the figure is -1.026%.

As to `O=C(CCn1cncn1)NC1CCS(=O)(=O)C1` (configuration not stated), the “Percent Effect” value is 5.446%. As for `Cc1cc(-c2nn(C)c(Cl)c2CN2CCN(C)C(C(=O)O)C2)no1` (configuration not stated), the figure is -9.468%; as for `COc1ccc(C(CNC(=O)Nc2cn[nH]c2)N2CCOCC2)cc1` (configuration not stated), -0.482%; as for `O=C1C[C@H]2CC[C@@H](CN1)N2C(=O)CCc1ccc2c(c1)OCO2`, 96.79%. As for `CC(C)n1nnc2c(sc3nc(N4CCOCC4)c4c(c32)CCC4)c1=O`, the figure is 121.1%; as for `Cn1cc(CN2CCC(c3cc(COc4ccc(Cl)cc4)[nH]n3)C2)cn1` (configuration not stated), 120.4%; as for `CCc1nnc(CN2CCC3(CCC(=O)N(C4CCCC4)C3)CC2)o1`, 8.44%.

For `O=C(c1cccnc1)N1CCCC(c2ccnc3nccn23)C1` (configuration not stated), the “Percent Effect” value is given as 79.76%.

`Cc1cc(F)ccc1NCC(=O)NCC(F)(F)F`: the “Percent Effect” value was 8.632%. With `CCCn1[nH]cc/c1=N\C(=O)CN1CCC[C@H]1CO`, the “Percent Effect” value is listed as 0.9827%.

Turning to `COCCNc1ncc(-c2cccc(OC)c2)c(-c2nccn2C)n1`, the “Percent Effect” value is reported as 73.04%.

Consider `Cc1ccc(NC2CCN(C(=O)c3c(C)noc3C)CC2)nn1`, for which the “Percent Effect” value is 4.919%.

In the case of `Cc1cc(Br)c(O)c(-c2nc(N3CCCCC3)sc2C)c1`, the “Percent Effect” value was 122.7%.

For the compound `O=C(NCCNc1ncccn1)c1ccc(Cl)s1`, the “Percent Effect” value is on record as 24.49%. As for `N[C@H]1CN(C(=O)Cc2ccc(Cl)c(Cl)c2)C[C@@H]1C1CC1`, the figure is 0.666%; as for `CN(C)C(=O)[C@@H]1C[C@@H]2[C@@H](CCN2Cc2nccs2)O1.O=C(O)C(F)(F)F`, 111.2%.

Take `Cc1cccc(OCCC(=O)NCC(C)(C)C(N)=O)c1`: the “Percent Effect” value was -9.486%.

As for `CC(=O)N1CCC(=O)N(C2CCCC2)Cc2ccccc21`, the “Percent Effect” value is listed as 106.7%. As for `CC(C)Cc1cc(C(=O)N2CCC(Oc3cccnc3)CC2)n(C)n1`, the figure is -0.7222%; as for `CCCc1nnc(N2CCC(N3CCN(CCO)CC3)CC2)o1`, -3.287%.

With `CC1=C(c2ccc(F)cc2)S(=O)(=O)N=C1N1CCc2ccccc21`, the “Percent Effect” value is reported as 117.2%. As for `c1ncc2c(n1)CN(Cc1cn3ccsc3n1)CC2`, the figure is -19.58%.

Take `CCSc1ccccc1C(=O)N1CC2(COC(C)(C)OC2)C1`: the “Percent Effect” value was 0.7993%. As to `COC1CCN(CCNC(=O)NCC(C)c2cccc(C)c2)CC1` (configuration not stated), the “Percent Effect” value turned out to be 5.114%. As for `Cc1nc(CSCCC(=O)NCCNC(=O)OC(C)(C)C)cs1`, the figure is -7.243%; as for `CN(C)Cc1nc(-n2cnc(C(=O)NCC3CC3)c2)n2ccccc12`, 123.3%. As for `CC(CNC(=O)Nc1ccc(N(C)C)nc1)Cn1cccn1` (configuration not stated), the figure is 10.01%; as for `CCN1CC(C)(C)CN(C(=O)CCc2ccccc2)CC1=O`, 98.77%.

Take `CC(=O)N1CCCC2(CN(Cc3ccccc3C(F)(F)F)CCO2)C1` (configuration not stated): the “Percent Effect” value came out at -3.341%. As for `COCC1c2c(cnn2CC2CC2)CCN1Cc1ccc(C)o1.O=C(O)C(F)(F)F.O=C(O)C(F)(F)F` (configuration not stated), the figure is 107.5%. On to `CNS(=O)(=O)c1ccc(CNC(=O)NCC2CCCO2)cc1` (configuration not stated), for which the “Percent Effect” value is -4.659%. As to `CN1CCN(Cc2ccc(Cl)cc2)CC1C(=O)O` (configuration not stated), the “Percent Effect” value is on record as 102.4%. Consider `Cc1ncsc1CN1CC2(CCCC2)CC1=O`, for which the “Percent Effect” value is -13.29%. As for `Cn1cnc2c1CCN(CC(=O)NC1CCCCNC1=O)C2` (configuration not stated), the figure is 2.624%. As for `COCCN(C(=O)c1cc(-c2ccc(C)s2)[nH]n1)C1CC1`, the figure is 0.109%. Regarding `COC1CCN(C(=O)C2CCCC2)CC(=O)N(C)c2ccccc21` (configuration not stated), the “Percent Effect” value was 111%. Take `O=C(CN1CCCC1Cn1cccn1)NC1CCN(C2CC2)CC1` (configuration not stated): the “Percent Effect” value is -5.086%. With `CCC(C#N)NC(=O)COC1CCCCC1` (configuration not stated), the “Percent Effect” value is recorded as 0.5871%. As for `Cc1ccsc1CNC(=O)c1ccc(N2CCOC2=O)cc1`, the figure is 25.75%; as for `COc1ccccc1CN(C)c1nccc(-c2cn(C)nc2C)n1`, -7.113%; as for `CCc1nc2n(n1)CCCC2NC(=O)Nc1cccc(F)c1F` (configuration not stated), -21.46%. `O=C(O)c1csc(S(=O)(=O)N2CCN(Cc3ccc(Cl)cc3)CC2)c1`: the “Percent Effect” value is reported as 3.67%. As for `Nc1nc2c(c(NC(=O)Nc3ccc(Cl)c(Cl)c3)n1)CCCC2`, the figure is 4.347%; as for `NC(=O)CC1CCN(C(=O)c2cnc(-c3ccccc3F)s2)CC1`, 1.886%. As for `Cn1ccc(C(=O)NCc2ccc(CN3CCCC3)cc2)cc1=O`, the figure is 100.9%. As for `COCCN1CCc2nc(SCc3ccc(F)cc3)[nH]c(=O)c2C1`, the figure is 106%; as for `C[C@]1(O)CN(CC(=O)N2CCCC2)CC[C@@H]1Oc1cccc(F)c1`, 121.7%; as for `CC(C)[C@H](CO)Nc1nccc(-c2c[nH]nc2-c2ccncc2)n1`, 88.77%.

Turning to `Cc1noc(NCc2ccc(F)cc2F)n1`, the “Percent Effect” value is recorded as 23.53%.

`COCCN(C)CC1CCCN1S(=O)(=O)Cc1ccccc1F` (configuration not stated): the “Percent Effect” value was found to be 4.481%. On to `CCn1cc(CN2CCCCC2CCn2ccnc2C)cc1C#N` (configuration not stated), for which the “Percent Effect” value is recorded as -5.966%. For `COc1cccc(CNC(=O)NC2(c3nc(C)no3)CCCCC2)c1`, the “Percent Effect” value was -3.756%. As for `Cc1ccc(NC2CCN(C(=O)c3cccc(F)c3F)CC2)nn1`, the figure is -1.212%; as for `COC(=O)N1CCCC(NC(=O)NCc2ccc(C)nc2)C1` (configuration not stated), 12.17%; as for `CCN(CC)C(=O)C1CCN(C(=O)Nc2cccnc2OC)CC1`, 6.94%.

Turning to `Cc1ccc(C(=O)N2CC[C@@H]3CN(C4CCOCC4)CCO[C@@H]3C2)o1.O=C(O)C(F)(F)F`, the “Percent Effect” value was determined as 105.9%. On to `CCN(CC)Cc1ccc(CNC(=O)C(C)(C)n2cc(Br)cn2)cc1`, for which the “Percent Effect” value was 25.74%.

Regarding `Cc1ccc(CCNc2nccc(-c3cc(C(=O)O)ccn3)n2)o1`, the “Percent Effect” value was -34.17%.

As to `CNc1cc(N2CCCC2CNCc2c[nH]nc2C(C)(C)C)ncn1` (configuration not stated), the “Percent Effect” value came out at 0.4855%. As for `CC(C)C(=O)N1CCCC2(CC(C(=O)NCc3cccnc3)=NO2)C1.O=C(O)C(F)(F)F` (configuration not stated), the figure is -6.89%.
